# Results: the supplement of paper PMC7366291
# Where a name gives a salt, the structure may show the parent alone. ± gives the standard deviation or the standard deviation of the averaged measurements.
# How the values were obtained:
# Conditions in all cases: 25 µM; exposure: 24-48 hpf
# [1] = tested on: Danio rerio Tg(wt1b:EGFP) embryo, pronephros; experiment: glomerular separation, fold change vs DMSO control; higher = glomeruli further apart (abnormal)
# In short: (§1)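 Dechorionated Tg(wt1b:EGFP) zebrafish embryos were kept from 24 to 48 hpf at 28.5°C in HEPES-buffered E3 containing 0.003% PTU, 0.5% DMSO and 25 μM compound. The pronephroi were then imaged from the dorsal side in agarose-filled 96-well plates at 470 nm with 10 z-slices, and 16 reference points were placed by hand on maximum projections in Fiji so that a macro could calculate distances and angles. Values lying more than 2 SD from the mean of a feature were discarded. Every feature is given as a fold change against the mean of DMSO-treated embryos from the same day.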
# [2] = tested on: Danio rerio Tg(wt1b:EGFP) embryo, pronephros; experiment: glomerular width (mean of left and right), fold change vs DMSO control; higher = wider glomerulus
# In short: as §1
# [3] = tested on: Danio rerio Tg(wt1b:EGFP) embryo, pronephros; experiment: fraction of imaged embryos annotated as normal kidney; higher = less nephrotoxic; extreme values may be limits of the assay
# In short: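 Dechorionated Tg(wt1b:EGFP) zebrafish embryos were exposed in 12-well plates to 25 μM compound in 0.5% DMSO, 5 mM HEPES-buffered E3 with 0.003% PTU, from 24 to 48 hpf at 28.5°C. Tricaine-anaesthetised larvae were oriented dorsally in agarose-filled 96-well plates, and pronephroi were imaged by widefield fluorescence (470 nm, 10 z-slices). Each embryo was manually annotated from maximum projections. The read-out is the fraction of embryos per treatment assigned to the normal-kidney category.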
# [4] = tested on: Danio rerio Tg(wt1b:EGFP) embryo, pronephros; experiment: pronephric angle neck segment to proximal convoluted tubule (mean of left and right), fold change vs DMSO control; higher = larger pronephric angle
# In short: as §1
SMILES,glomerular separation [1],glomerular width [2],fraction of imaged embryos annotated as normal kidney [3],pronephric angle neck segment [4]
C[C@]12C[C@H](O)[C@H]3[C@@H](CCC4=CC(=O)CC[C@@]43C)[C@@H]1CC[C@@H]2C(=O)CO [Corticosterone],1.36 ± 0.4,1.13 ± 0.026,0.417,1.01 ± 0.019
C[C@H]1NC(=O)NC1=O [Methylhydantoin-5-(D)],0.867 ± 0.33,0.991 ± 0.011,0.917,1.02 ± 0.02
Cc1cccc(N(C)C(=S)Oc2ccc3ccccc3c2)c1 [Tolnaftate],2.28 ± 1.3,0.952 ± 0.03,0.75,1.05 ± 0.065
CCC(C)(C)c1ccc(CC(C)CN2C[C@@H](C)O[C@@H](C)C2)cc1 (stereo partly specified) [Amorolfine hydrochloride],0.874 ± 0.48,0.987 ± 0.017,0.917,0.983 ± 0.05
Cc1ccc(O)c([C@H](CCN(C(C)C)C(C)C)c2ccccc2)c1 [Tolterodine tartrate],1.13 ± 0.42,1.06 ± 0.022,0.818,0.986 ± 0.044
CO[C@@]1(NC(=O)C(C(=O)O)c2ccc(O)cc2)C(=O)N2C(C(=O)O)=C(CSc3nnnn3C)CO[C@@H]21 (stereo partly specified) [Moxalactam disodium salt],0.871 ± 0.28,1.04 ± 0.014,0.917,0.984 ± 0.067
Cn1nnc2c(C(N)=O)ncn2c1=O [Temozolomide],0.665 ± 0.25,1 ± 0.046,0.917,0.9479 ± 0.0066
CC(=O)N(O)CCCCCNC(=O)CCC(=O)N(O)CCCCCNC(=O)CCC(=O)N(O)CCCCCN [Deferoxamine mesylate],0.888 ± 0.3,1.02 ± 0.042,0.917,1.01 ± 0.018
CC#C[C@]1(O)CC[C@H]2[C@@H]3CCC4=CC(=O)CCC4=C3[C@@H](c3ccc(N(C)C)cc3)C[C@@]21C [Mifepristone],0.949 ± 0.33,1.15 ± 0.027,0.75,1.0508 ± 0.001
Cc1c(N(C)C)c(=O)n(-c2ccccc2)n1C [Amidopyrine],0.645 ± 0.17,1 ± 0.0092,0.917,1.01 ± 0.033
c1ccc2c(c1)CCCC2C1=NCCN1 (stereo unspecified) [Tetrahydrozoline hydrochloride],0.793 ± 0.31,1.06 ± 0.027,1,0.98 ± 0.042
CC(c1cc2ccccc2s1)N(O)C(N)=O (stereo unspecified) [Zileuton],1.25 ± 0.57,0.993 ± 0.02,0.667,1.11 ± 0.072
CN(C)CCn1nnnc1SCC1=C(C(=O)O)N2C(=O)[C@@H](NC(=O)Cc3csc(N)n3)[C@H]2SC1 [Cefotiam hydrochloride],1.46 ± 0.87,0.929 ± 0.014,0.917,1.08 ± 0.14
CC[C@@H](CO)NCCN[C@@H](CC)CO [Ethambutol dihydrochloride],1.28 ± 0.4,0.965 ± 0.028,0.75,1.02 ± 0.076
Cc1ccc(S(=O)(=O)NC(=O)NN2CCCCCC2)cc1 [Tolazamide],0.828 ± 0.19,0.948 ± 0.015,0.917,0.972 ± 0.023
CC(CCc1ccccc1)NCC(O)c1ccc(O)c(C(N)=O)c1 (stereo unspecified) [Labetalol hydrochloride],1.04 ± 0.16,1.05 ± 0.075,0.917,1.07 ± 0.069
CN1C(C)(C)CCCC1(C)C [Pempidine tartrate],0.75 ± 0.25,1 ± 0.032,0.833,1.02 ± 0.068
O=C(Cn1ccnc1[N+](=O)[O-])NCCO [Etanidazole],0.807 ± 0.34,1.06 ± 0.014,0.917,0.9304 ± 0.004
C[N+](C)(CCOc1ccccc1)Cc1ccccc1.O=C([O-])c1cc2ccccc2cc1O [Bephenium hydroxynaphthoate],2.05 ± 0.8,0.9959 ± 0.0015,0.583,1.17 ± 0.053
COc1ccc(C2CNC(=O)C2)cc1OC1CCCC1 (stereo unspecified) [Rolipram],0.895 ± 0.31,0.955 ± 0.023,0.833,1.08 ± 0.086
C[C@]12CCC(=O)C=C1CC[C@@H]1[C@@H]2C(=O)C[C@@]2(C)[C@H]1CC[C@]2(O)C(=O)CO [Cortisone],1.08 ± 0.37,1.13 ± 0.017,0.917,1.031 ± 0.0011
NCc1ccccc1CC(=O)N[C@@H]1C(=O)N2C(C(=O)O)=C(CSc3nnnn3CC(=O)O)CS[C@H]12 [Ceforanide],1.15 ± 0.8,0.949 ± 0.091,0.833,1.08 ± 0.038
O=C(NCCNCC(O)COc1ccc(O)cc1)N1CCOCC1 (stereo unspecified) [Xamoterol hemifumarate],1.01 ± 0.28,0.983 ± 0.011,1,0.98 ± 0.045
Nc1nc(=O)c2c([nH]1)NC[C@@H](CNc1ccc(C(=O)N[C@@H](CCC(=O)O)C(=O)O)cc1)N2C=O [Folinic acid calcium salt],0.989 ± 0.3,1.01 ± 0.016,0.583,0.979 ± 0.042
CN(C)C(=O)C(CCN1CCC(O)(c2ccc(Cl)cc2)CC1)(c1ccccc1)c1ccccc1 [Loperamide hydrochloride],1.07 ± 0.32,1.04 ± 0.12,0.667,1.03 ± 0.065
COc1cc2nc(N3CCN(C(=O)c4ccco4)CC3)nc(N)c2cc1OC [Prazosin hydrochloride],0.618 ± 0.16,1 ± 0.021,0.917,1.03 ± 0.04
Cc1cn[nH]c1 [Fomepizole],0.953 ± 0.37,1.0458 ± 0.00026,0.917,1.01 ± 0.018
CCCC(=O)Nc1ccc(OCC(O)CNC(C)C)c(C(C)=O)c1 (stereo unspecified) [Acebutolol hydrochloride],1.43 ± 0.56,1.06 ± 0.075,0.75,0.9596 ± 0.0066
CN(C)CC/C=C1/c2ccccc2Sc2ccc(Cl)cc21 [Chlorprothixene hydrochloride],0.89 ± 0.23,1.034 ± 1.4e-05,0.727,1.04 ± 0.074
